# Experimental data: PubChem BioAssay (NCI)
# This is part of a sample that, as a whole, favours compounds with a hit. Of some 83,000 tested, about 20% had one in any assay.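 Step 1: grow cells in 96-well plates. Step 2: add test compound at a single concentration. Step 3: incubate 48 h. Step 4: record percent growth.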 Unmarked numbers belong to inactive results. Activity calls are given as the source filed them. Rule for the calls: active = growth percent below 10; inactive = the rest.
# Tests used:
# Experiment in all cases: NCI-60 one-dose screen, 48 h (100 = growth as untreated, 0 = no growth, -100 = all killed)
# Settings in all cases: 10 µM unless noted
# T-47D breast = system: T-47D breast
# BT-549 breast = system: BT-549 breast
# MDA-MB-435 melanoma = system: MDA-MB-435 melanoma
# SW-620 colon = system: SW-620 colon
# MCF7 breast = system: MCF7 breast
# HCT-116 colon = system: HCT-116 colon
# HCC-2998 colon = system: HCC-2998 colon
# KM12 colon = system: KM12 colon
SMILES,growth (T-47D breast),growth (BT-549 breast),growth (MDA-MB-435 melanoma),growth (SW-620 colon),growth (MCF7 breast),growth (HCT-116 colon),growth (HCC-2998 colon),growth (KM12 colon)
Cc1cc(C)c2sc(=O)n(Cc3nnc(SCCC(=O)O)o3)c2n1,89.5%,123%,103%,103%,97%,103%,104%,106%
CCOC(=O)c1c(Nc2ccccc2)nn2c(-c3ccccc3)ccnc12,91%,145%,96.1%,105%,91.8%,86.7%,97.1%,88.9%
COc1ccc(-n2c(/C=C3\C(=O)Nc4ccccc43)ccc2CO)cc1,88.8%,100%,94.8%,98.6%,93.3%,95.6%,113%,19.3%
O=S(=O)(NC1c2ccccc2C[C@H]1O)c1ccc(Cl)cc1Cl (some centres not stated),93.7%,126%,94.1%,102%,95.5%,98.1%,97%,96.3%
CC1(C)CC[C@]2(C(=O)O)CC[C@]3(C)C(=CC[C@@H]4[C@@]5(C)CC/C(=N\OCCC#N)C(C)(C)[C@@H]5CC[C@]43C)[C@@H]2C1,104%,106%,101%,94.2%,95.5%,96.4%,116%,105%
COc1c(N2CC3CCCNC3C2)c(F)cc2c(=O)c(C(=O)N/N=C/c3ccc(N(C)C)cc3)cn(C3CC3)c12 (configuration not stated),95.5%,121%,94%,80.7%,44.1%,31.3%,89.4%,74.5%
Cc1ccc(NC(=O)N[C@@H](Cc2cc(F)cc(F)c2)C(=O)NC2C(=O)N3C[C@H](O)C[C@H]3C(=O)N3CCCC[C@H]3C(=O)N[C@@H](CO)C(=O)N3C[C@H](C)C[C@H]3C(=O)O[C@H]2C)c(F)c1 (some centres not stated),32.5%,43.5%,23.1%,44.6%,18.1%,18.1%,31.2%,45.3%
O=S(=O)(Nc1ccc(I)cc1Cl)c1ccc(-c2cnc(C3CC3)o2)cc1,31.7%,34.9%,-4.66% (active),17.9%,23.1%,22.1%,78.6%,26%
COc1ccccc1-n1cc(C#N)c(N)c1C(=O)c1ccc(C)cc1,82.1%,83.9%,5.3% (active),52.4%,51.3%,76.8%,80.9%,59.6%
CN(C)C(=O)c1cc(-c2ccc3ncnc(NCc4ccccc4)c3c2)cnc1N,62%,111%,99.2%,102%,77.5%,101%,102%,101%
COc1ccc(/C=N/NC(=O)c2cn(C3CC3)c3c(OC)c(N4CC5CCCNC5C4)c(F)cc3c2=O)cc1 (configuration not stated),85.9%,112%,100%,92.1%,70.8%,53.6%,95.4%,99.7%
C=C(C=O)[C@@H]1CC[C@]2(C)[C@H](C(=O)C=C3[C@H]4C[C@](C)(C(=O)OC)CC[C@]4(C)CC[C@]32C)[C@@]1(C)CCC#N,19.3%,13.8%,-12.2% (active),4.74% (active),2.5% (active),-56% (active),-73% (active),3.36% (active)
Cn1cc(-c2cc(N)n3nc(-c4cn(C)c5ccccc45)cc3n2)c2ccccc21,90%,128%,0.548% (active),85.9%,44.8%,62.1%,78.5%,72.7%
O=C(c1ccc(O)c(C(=O)N2Cc3ccc(OCCC[P+](c4ccccc4)(c4ccccc4)c4ccccc4)cc3C2)c1)N1Cc2cccc(F)c2C1,38.7%,65.9%,57.1%,76.2%,51.9%,96.9%,68.4%,57.8%
O=C1CC(=O)N2CSCN(C(c3ccccc3)c3nc4ncncc4[nH]3)C2=N1 (configuration not stated),98.8%,105%,107%,102%,93.9%,105%,99.4%,103%
CCNC(=O)N1CCc2cc(OC)c(OCCc3ccc(OC)nc3)cc2C1c1ccc(C)cc1C (configuration not stated),61%,-6.5% (active),10%,19.6%,14%,8.5% (active),13%,9.57% (active)
N#Cc1cn(Cc2ccc(Cl)cc2Cl)c(C(=O)c2ccc(Br)cc2)c1N,87.8%,108%,95.6%,98.8%,87.2%,101%,108%,99.3%
CC(C)(C)c1ccc(C(=O)Nc2nc3ccc(O)cc3s2)cc1,28.5%,62.9%,34.3%,14.2%,15.8%,45.6%,14.7%,14%
COc1ccc(Oc2ccc(/C=N/NC(=O)CSc3nc4ccccc4c(=O)n3-c3ccc(Cl)cc3)cc2)cc1,37.8%,89.4%,87.7%,44.4%,49.3%,13.3%,83.3%,77.2%
COc1ccc(OC)c(-c2nc(SCC(=O)c3ccc(Br)cc3)nc(Nc3ccc(S(N)(=O)=O)cc3)c2C#N)c1,71.1%,49.4%,-18.6% (active),36%,28.9%,15.4%,70.9%,20.9%
CC/C(=C/c1cc(OC)ccc1O)c1ccc2cc(OC)ccc2[o+]1,52.9%,51.5%,-28.3% (active),33.2%,16.6%,26.8%,81.8%,46.1%
NS(=O)(=O)c1ccc(Nc2nc(N/N=C/c3c[nH]c4ccccc34)nc(Nc3ccccc3)n2)cc1,35.3%,48.8%,31.3%,49%,18.8%,15.9%,52.6%,27.3%
C#C[C@]1(O)CC[C@H]2[C@@H]3CC=C4c5sc(-c6cccc(O)c6)nc5CC[C@]4(C)[C@H]3CC[C@@]21C,1.25% (active),-22.8% (active),-51.4% (active),-52.8% (active),-28% (active),-37.6% (active),-24.8% (active),-28.9% (active)
O=C(CSc1nc2ccccc2c(=O)n1-c1ccc(Cl)cc1)N/N=C/c1ccc(N2CCCCC2)cc1,74.6%,104%,86.9%,65.9%,67.5%,36.9%,118%,96.4%
CCn1c2ccccc2c2cc(-n3nncc3-c3ccccc3)ccc21,61.8%,80.5%,-14.3% (active),21.3%,13.4%,5.07% (active),15.2%,17.1%
COC(=O)C[Se]C(=O)Cc1c(C)n(C(=O)c2ccc(Cl)cc2)c2ccc(OC)cc12,83%,102%,39.6%,62.4%,28.2%,4.82% (active),58.3%,26.4%
CCNC(=O)N1CCc2cc(OC)c(OCCc3ccc(OC)nc3)cc2C1c1ccc(OC)cc1C (configuration not stated),49%,29.2%,15%,16%,22.2%,14.4%,42.8%,21.2%
Cc1cc(C)n(C(=O)c2sc(=S)n(-c3ccccc3)c2N=Nc2c(N)n[nH]c2N)n1,117%,107%,104%,102%,96.7%,100%,110%,107%
COC(=O)C(Cc1ccccc1)Nc1nc(NC(Cc2ccccc2)C(=O)OC)nc(N2CCOCC2)n1 (configuration not stated),101%,112%,105%,112%,97.8%,99.2%,110%,99.7%
